Measured values taken from PubChem BioAssay (NCATS).
Records with an inconclusive call do not appear. A call without a number means that no potency is given here. Activity calls are given as the source filed them. Calls come from the whole dose curve; as a rule, active = well fitted inhibition curve with a large enough effect; inconclusive = small, poorly fitted or top-dose-only effect; inactive = flat fitted curve, though single readings scatter. Peptide text beside a SMILES is read from it.

Tested on: CP194
Assay: qHTS profiling for inhibitors of Plasmodium falciparum proliferation (AID 504749); note: nearly all actives have a fitted effect of over 60% in size
Conditions: P. falciparum in erythrocytes, SYBR Green DNA, 72 h; series mostly up to 12.8 µM
Method in brief: (§1)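 Quantitative HTS: compounds pinned into medium, infected erythrocytes added (0.3% parasitemia, 2.5% hematocrit), 72 h culture at 37 C under 5% CO2. Saponin/Triton lysis with SYBR Green I, overnight RT, then fluorescence read.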
Potency is the fitted concentration of half-maximal effect.

SMILES | Potency
CCC(C)C(=O)OC1CCC=C2C=CC(C)C(CCC3CC(O)CC(=O)O3)[C@@H]21 (stereo partly drawn) | inactive
C[C@]1(c2ccccc2)OC(C(=O)O)=CC1=O | inactive
OCC1OC([S-])[C@H](O)C(O)C1O.[Au+] (stereo partly drawn) | inactive
COC(=O)N/N=C/C1=C[N+](=O)c2ccccc2[N+]1=O | inactive
CN1CC(=O)N=C1N | inactive
CNC1CC(N)[C@H](O)[C@@H](O[C@@H]2OC(CO)C3OC4(OC(C(N)CO)C(O)C(O)C4O)O[C@@H]3[C@H]2O)C1O (stereo partly drawn) | inactive
COC1C=CO[C@@]2(C)Oc3c(C)c(O)c4c(O)c(c(C=NN5CCN(C)CC5)c(O)c4c3C2=O)NC(=O)/C(C)=C\C=CC(C)C(O)[C@@H](C)C(O)C(C)[C@H](OC(C)=O)C1C (stereo partly drawn) | 4.78 µM (active)
CC(=O)N[C@@H]1C(O)OC(CO)C(O)C1O (stereo partly drawn) | inactive
CCC(CCC(C)C1CCC2C3CC=C4CC(O)CC[C@@]4(C)C3CC[C@@]12C)C(C)C (stereo partly drawn) | inactive
O=C1OC(CO)C(O)C(O)C1O (stereo not drawn) | inactive
COc1ccc(CC(N)C(=O)NC2C(CO)OC(n3cnc4c(N(C)C)ncnc43)C2O)cc1 (stereo not drawn) | 1.07 µM (active)
CCCC(=O)O[C@]1(C(=O)CO)CCC2[C@@H]3CCC4=CC(=O)CC[C@]4(C)C3C(O)C[C@]21C (stereo partly drawn) | inactive
COC(=O)C(Cc1ccccc1)NC(=O)C(N)CC(=O)O (stereo not drawn) (H-Asp-Phe-OMe; configuration not given here) | inactive
CC[C@@]12CCCN3CCc4c(n(c5ccccc45)[C@](O)(C(=O)OC)C1)C32 (stereo partly drawn) | inactive
CC1(C)SC2C(N3C(=O)C(c4ccccc4)NC3(C)C)C(=O)N2C1C(=O)O (stereo not drawn) | inactive
CC1CCC(C(C)C)C(=O)C1 (stereo not drawn) | inactive

SMILES | Potency
CC(=O)N[C@H](CC(C)C)C(=O)O | inactive
CC(C)C1CCC(C(=O)NC(Cc2ccccc2)C(=O)O)CC1 (stereo not drawn) | inactive
COc1ccc2cc(C(C)CO)ccc2c1 (stereo not drawn) | inactive
COc1ccc2cc1Oc1ccc(cc1)CC1c3c(cc4c(c3Oc3cc5c(cc3OC)CCN(C)C5C2)OCO4)CCN1C (stereo not drawn) | 13.5 µM (active)
CNC1C(OC2C(O[C@@H]3C(O)C(O)[C@@H](N=C(N)N)C(O)C3N=C(N)N)OC(C)[C@@]2(O)CO)OC(CO)C(O)C1O (stereo partly drawn) | inactive
CC1C2CCC3C4CC=C5CC(N(C)C)CC[C@@]5(C)C4CC[C@@]32CN1C (stereo partly drawn) | inactive
C[C@]12C=CC(=O)C=C1CCC1C2C(O)C[C@]2(C)C1CC[C@]2(O)C(=O)CO (stereo partly drawn) | inactive
COc1ccc2c(c1)N(C[C@@H](C)CN(C)C)c1ccccc1S2 | inactive
CCOC(=O)C1=CC(OC(CC)CC)C(NC(C)=O)C(N)C1 (stereo not drawn) | inactive
CN(C)CCc1c[nH]c2ccc(CC3COC(=O)N3)cc12 (stereo not drawn) | inactive
NCC1CCC(N)C(O[C@@H]2C(O)[C@H](O[C@H]3OC(CO)C(O)C(N)C3O)[C@@H](N)C[C@H]2N)O1 (stereo partly drawn) | inactive
OCC1O[C@H](OC2C(CO)O[C@@](O)(CO)C2O)C(O)C(O)C1O (stereo partly drawn) | inactive
CC1(C)OC2CO[C@]3(COS(N)(=O)=O)OC(C)(C)OC3C2O1 (stereo partly drawn) | inactive
CC(=O)OC1CCC2C3CCc4cc(O)ccc4C3CCC12C (stereo not drawn) | inactive
CN(C)CCCOC1C(C(O)CO)OC2OC(C)(C)O[C@@H]21 (stereo partly drawn) | inactive
COc1cc(C2c3cc4c(cc3C(O[C@@H]3OC5COC(c6cccs6)OC5C(O)C3O)C3COC(=O)C23)OCO4)cc(OC)c1O (stereo partly drawn) | 1.69 µM (active)

Tested on: CP201
Assay: as above
Conditions: P. falciparum in erythrocytes, SYBR Green DNA, 72 h; series mostly up to 12.8 µM
Method in brief: as §1

SMILES | Potency
CCC(C)C(=O)OC1CCC=C2C=CC(C)C(CCC3CC(O)CC(=O)O3)[C@@H]21 (stereo partly drawn) | inactive
C[C@]1(c2ccccc2)OC(C(=O)O)=CC1=O | inactive
OCC1OC([S-])[C@H](O)C(O)C1O.[Au+] (stereo partly drawn) | inactive
COC(=O)N/N=C/C1=C[N+](=O)c2ccccc2[N+]1=O | inactive
CN1CC(=O)N=C1N | inactive
CNC1CC(N)[C@H](O)[C@@H](O[C@@H]2OC(CO)C3OC4(OC(C(N)CO)C(O)C(O)C4O)O[C@@H]3[C@H]2O)C1O (stereo partly drawn) | inactive
COC1C=CO[C@@]2(C)Oc3c(C)c(O)c4c(O)c(c(C=NN5CCN(C)CC5)c(O)c4c3C2=O)NC(=O)/C(C)=C\C=CC(C)C(O)[C@@H](C)C(O)C(C)[C@H](OC(C)=O)C1C (stereo partly drawn) | 5.36 µM (active)
CC(=O)N[C@@H]1C(O)OC(CO)C(O)C1O (stereo partly drawn) | inactive
CCC(CCC(C)C1CCC2C3CC=C4CC(O)CC[C@@]4(C)C3CC[C@@]12C)C(C)C (stereo partly drawn) | inactive
O=C1OC(CO)C(O)C(O)C1O (stereo not drawn) | inactive
COc1ccc(CC(N)C(=O)NC2C(CO)OC(n3cnc4c(N(C)C)ncnc43)C2O)cc1 (stereo not drawn) | 1.51 µM (active)
CCCC(=O)O[C@]1(C(=O)CO)CCC2[C@@H]3CCC4=CC(=O)CC[C@]4(C)C3C(O)C[C@]21C (stereo partly drawn) | inactive
COC(=O)C(Cc1ccccc1)NC(=O)C(N)CC(=O)O (stereo not drawn) (H-Asp-Phe-OMe; configuration not given here) | inactive
CC[C@@]12CCCN3CCc4c(n(c5ccccc45)[C@](O)(C(=O)OC)C1)C32 (stereo partly drawn) | inactive
CC1(C)SC2C(N3C(=O)C(c4ccccc4)NC3(C)C)C(=O)N2C1C(=O)O (stereo not drawn) | inactive
CC1CCC(C(C)C)C(=O)C1 (stereo not drawn) | inactive

SMILES | Potency
CC(=O)N[C@H](CC(C)C)C(=O)O | inactive
CC(C)C1CCC(C(=O)NC(Cc2ccccc2)C(=O)O)CC1 (stereo not drawn) | inactive
COc1ccc2cc(C(C)CO)ccc2c1 (stereo not drawn) | inactive
CNC1C(OC2C(O[C@@H]3C(O)C(O)[C@@H](N=C(N)N)C(O)C3N=C(N)N)OC(C)[C@@]2(O)CO)OC(CO)C(O)C1O (stereo partly drawn) | inactive
CC1C2CCC3C4CC=C5CC(N(C)C)CC[C@@]5(C)C4CC[C@@]32CN1C (stereo partly drawn) | inactive
C[C@]12C=CC(=O)C=C1CCC1C2C(O)C[C@]2(C)C1CC[C@]2(O)C(=O)CO (stereo partly drawn) | inactive
COc1ccc2c(c1)N(C[C@@H](C)CN(C)C)c1ccccc1S2 | inactive
CCOC(=O)C1=CC(OC(CC)CC)C(NC(C)=O)C(N)C1 (stereo not drawn) | inactive
CN(C)CCc1c[nH]c2ccc(CC3COC(=O)N3)cc12 (stereo not drawn) | inactive
NCC1CCC(N)C(O[C@@H]2C(O)[C@H](O[C@H]3OC(CO)C(O)C(N)C3O)[C@@H](N)C[C@H]2N)O1 (stereo partly drawn) | inactive
OCC1O[C@H](OC2C(CO)O[C@@](O)(CO)C2O)C(O)C(O)C1O (stereo partly drawn) | inactive
CC1(C)OC2CO[C@]3(COS(N)(=O)=O)OC(C)(C)OC3C2O1 (stereo partly drawn) | inactive
CC(=O)OC1CCC2C3CCc4cc(O)ccc4C3CCC12C (stereo not drawn) | inactive
CN(C)CCCOC1C(C(O)CO)OC2OC(C)(C)O[C@@H]21 (stereo partly drawn) | inactive
COc1cc(C2c3cc4c(cc3C(O[C@@H]3OC5COC(c6cccs6)OC5C(O)C3O)C3COC(=O)C23)OCO4)cc(OC)c1O (stereo partly drawn) | 4.78 µM (active)
